Our source for the outcome and AC50 values is PubChem BioAssay (EPA / NIEHS).

In general, AC50 refers to the midpoint of the concentration-response curve, whichever way the signal moves.

Records with an inconclusive call do not appear. The source made the active and inactive calls. How the source made its calls, unless noted: active means hit-call score of the fitted dose curve at least 0.9, where 1 is the maximum; inactive means score below 0.9.

Assay [1] in a line: ATG_NFI_CIS: Attagene CIS-FACTORIAL HepG2 Assay for human Nuclear Factor I (NFI) (AID 2282989). Particulars: HepG2 cis-regulatory reporter, NFI response element transcription; actives raise or lower the signal. The essentials: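 After transient transfection of HepG2 with cis-promoter reporter constructs and 24 h dosing, RNA is reverse-transcribed, amplified, 6-FAM end-labelled and HpaI-digested before capillary analysis. Bidirectional curve fitting against DMSO.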

The target in assay [2] is Myc proto-oncogene protein (Homo sapiens) (UniProt P01106). Kind of assay: ATG_Myc_CIS: Attagene CIS-FACTORIAL HepG2 Assay for human Myelocytomatosis (Myc) Proto-Oncogene Transcription Factor (AID 2282990). Particulars: HepG2, Attagene cis-reporter transcription factor activity; actives raise or lower the signal. The essentials: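 Fluorescence intensity of reporter-specific cDNA fragments, separated by capillary electrophoresis, gives the signal. Transfected HepG2 cells carrying cis-promoter reporter constructs are incubated with compound for 24 h; DMSO serves as baseline.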
Sequence of Myc proto-oncogene protein (Homo sapiens) (P01106 whole entry, looked up, the tested form may be a part): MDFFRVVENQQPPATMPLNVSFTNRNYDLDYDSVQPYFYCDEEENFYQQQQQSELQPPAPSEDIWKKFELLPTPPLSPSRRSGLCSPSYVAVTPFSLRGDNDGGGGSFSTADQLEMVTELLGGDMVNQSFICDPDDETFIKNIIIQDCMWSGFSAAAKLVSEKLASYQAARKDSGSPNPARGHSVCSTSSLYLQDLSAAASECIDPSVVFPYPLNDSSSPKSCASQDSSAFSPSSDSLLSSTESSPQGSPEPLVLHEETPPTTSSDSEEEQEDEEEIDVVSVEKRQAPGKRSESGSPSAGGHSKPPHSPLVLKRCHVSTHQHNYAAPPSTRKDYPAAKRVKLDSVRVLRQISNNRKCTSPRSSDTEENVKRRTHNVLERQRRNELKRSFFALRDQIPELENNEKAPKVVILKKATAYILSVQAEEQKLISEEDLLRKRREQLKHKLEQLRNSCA

Assay [3] can be described thus: ATG_NF_kB_CIS: Attagene CIS-FACTORIAL HepG2 Assay for human Nuclear Factor Kappa B (NF-kB) (AID 2282991). Particulars: HepG2 Attagene cis-factorial NF-kB reporter mRNA; actives raise or lower the signal. The essentials: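 After 24 h compound incubation, transfected HepG2 cells yield total RNA; reporter cDNA is PCR-amplified, end-labelled with 6-FAM, HpaI-digested and analysed on a genetic analyser. Endogenous factor activity, DMSO-referenced bidirectional fit.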

The nature of assay [4]: ATG_NRF2_ARE_CIS: Attagene CIS-FACTORIAL HepG2 Assay for human Nuclear Factor Erythroid 2 Related Factor 2 (NFR2) response to Antioxidant Response Elements (ARE) (AID 2282992). The conditions noted are these: HepG2 Attagene ARE/NRF2 reporter, transcription factor activity; actives raise or lower the signal. The essentials: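 Cis-factorial assay: transfected HepG2 reporter library, 24 h dosing, mRNA readout via RT-PCR/CE; DMSO-referenced bidirectional analysis.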

The nature of assay [5]: ATG_Oct_MLP_CIS: Attagene CIS-FACTORIAL HepG2 Assay for human Octamer-Binding Transcription Factor (Oct) (AID 2282993). The conditions noted are these: HepG2 Attagene cis-factorial Oct reporter, mRNA; actives raise or lower the signal. The essentials:
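Cells of the HepG2 line express promoter-controlled reporter sequences whose mRNA levels, after 24 h treatment, are measured by RT-PCR and capillary electrophoresis. Increases and decreases are scored relative to DMSO.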

For assay [6], the target named is Cellular tumor antigen p53 (Homo sapiens) (UniProt P04637). Briefly: ATG_p53_CIS: Attagene CIS-FACTORIAL HepG2 Assay for human p53 Transcription Factor (AID 2282994). The conditions noted are these: HepG2 p53 cis-element reporter, Attagene mRNA; actives raise or lower the signal. Summed up: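 Using HepG2 hepatoma cells carrying cis-acting multiplexed reporters, mRNA induction is detected after a 24 h exposure. Gain- and loss-of-signal responses are fitted relative to DMSO-treated cells.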
Sequence of Cellular tumor antigen p53 (Homo sapiens) (P04637 whole entry, looked up): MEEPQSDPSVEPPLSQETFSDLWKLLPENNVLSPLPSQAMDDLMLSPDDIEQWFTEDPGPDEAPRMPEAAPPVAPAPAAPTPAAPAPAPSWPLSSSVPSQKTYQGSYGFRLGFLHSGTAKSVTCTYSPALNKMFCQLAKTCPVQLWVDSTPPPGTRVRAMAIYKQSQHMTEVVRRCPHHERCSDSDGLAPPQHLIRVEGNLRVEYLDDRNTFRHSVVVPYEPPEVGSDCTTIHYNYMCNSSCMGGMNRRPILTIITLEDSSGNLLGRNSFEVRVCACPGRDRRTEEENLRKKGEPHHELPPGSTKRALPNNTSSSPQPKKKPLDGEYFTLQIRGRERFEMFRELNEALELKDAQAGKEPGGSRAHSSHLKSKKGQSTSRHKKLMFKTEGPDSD

Assay [7] addresses human Peroxisome Proliferator-activated Receptor alpha (PPARa), PPARA (gene 5465) (UniProt Q07869). Briefly: ATG_PPARa_TRANS: Attagene TRANS-FACTORIAL HepG2 Assay for human Peroxisome Proliferator-activated Receptor alpha (PPARa) (AID 2283001; active means hit-call score of the fitted dose curve at least 0.9, where 1 is the maximum;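 on AC50: potency for gain of reporter signal over DMSO so agonist or activator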). The essentials:
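Measures transcriptional activity of an exogenous chimeric PPARa-Gal4 protein in transiently transfected HepG2 cells after 24 h dosing. Reporter mRNA quantified via RT-PCR and capillary electrophoresis; DMSO served as negative control.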

Assay [8] addresses human Peroxisome Proliferator-activated Receptor delta (PPARd), PPARD (gene 5467) (UniProt Q03181). Kind of assay: ATG_PPARd_TRANS: Attagene TRANS-FACTORIAL HepG2 Assay for human Peroxisome Proliferator-activated Receptor delta (PPARd) (AID 2283002; active means hit-call score of the fitted dose curve at least 0.9, where 1 is the maximum). The essentials:
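Fluorescence from capillary electrophoresis of labelled RT-PCR reporter fragments gives the signal; DMSO sets baseline. Cells: HepG2 transiently carrying GAL4-UAS reporter units plus chimeric nuclear receptor-Gal4 proteins, exposed to chemicals for 24 h.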

Assay [9] has as its target human Retinoic Acid Receptor beta (RARb), RARB (gene 5915) (UniProt P10826). Kind of assay: ATG_RARb_TRANS: Attagene TRANS-FACTORIAL HepG2 Assay for human Retinoic Acid Receptor beta (AID 2283004; active means hit-call score of the fitted dose curve at least 0.9, where 1 is the maximum). The essentials: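 HepG2 cells transiently transfected with multiplexed GAL4-UAS reporter units expressing chimeric NR–Gal4 fusions; 24 h compound exposure. Reporter mRNA quantified by RT-PCR, 6-FAM labelling, HpaI digestion and capillary electrophoresis; gain-of-signal fitted against DMSO baseline.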

Assay [10] has as its target Peroxisome proliferator-activated receptor gamma (Homo sapiens) (UniProt P37231). Briefly: ATG_PPARg_TRANS: Attagene TRANS-FACTORIAL HepG2 Assay for human Peroxisome Proliferator-activated Receptor-gamma (PPARg) (AID 2283007; active means hit-call score of the fitted dose curve at least 0.9, where 1 is the maximum). The essentials: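 Liver-derived HepG2 cells expressing an exogenous NR-Gal4 chimera alongside GAL4-UAS reporter genes; 24 h exposure. Fluorescence of reporter RT-PCR products, separated by capillary electrophoresis, gives mRNA induction relative to DMSO.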

Assay [11] deals with Nuclear receptor subfamily 1 group I member 2 (Homo sapiens) (UniProt O75469). Briefly: ATG_PXR_TRANS: Attagene TRANS-FACTORIAL HepG2 Assay for human Pregnane X Receptor (PXR) (AID 2283008; active means hit-call score of the fitted dose curve at least 0.9, where 1 is the maximum). Summed up: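 Fluorescence intensity of FAM-labelled, HpaI-digested reporter amplicons, separated by capillary electrophoresis, quantifies induction. HepG2 cells with PXR-Gal4 trans-reporter system were exposed 24 h; DMSO defines baseline.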
Sequence of Nuclear receptor subfamily 1 group I member 2 (Homo sapiens) (O75469 whole entry, looked up, the tested form may be a part): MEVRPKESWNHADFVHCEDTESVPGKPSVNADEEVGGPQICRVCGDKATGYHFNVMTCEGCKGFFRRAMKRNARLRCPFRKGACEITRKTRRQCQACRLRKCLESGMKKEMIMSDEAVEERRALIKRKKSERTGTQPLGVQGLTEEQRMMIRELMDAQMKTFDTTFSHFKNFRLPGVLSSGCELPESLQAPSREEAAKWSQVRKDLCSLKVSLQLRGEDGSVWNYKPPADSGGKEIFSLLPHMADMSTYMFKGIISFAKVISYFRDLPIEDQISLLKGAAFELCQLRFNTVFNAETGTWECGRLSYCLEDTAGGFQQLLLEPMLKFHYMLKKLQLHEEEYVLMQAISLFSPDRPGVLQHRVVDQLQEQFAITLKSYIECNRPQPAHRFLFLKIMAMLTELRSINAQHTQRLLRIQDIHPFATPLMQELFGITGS

Assay [12] concerns the target human Retinoic Acid Receptor gamma (RARg), RARG (gene 5916) (UniProt P13631). Kind of assay: ATG_RARg_TRANS: Attagene TRANS-FACTORIAL HepG2 Assay for human Retinoic Acid Receptor gamma (RARg) (AID 2283009; active means hit-call score of the fitted dose curve at least 0.9, where 1 is the maximum). Summed up:
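HepG2 cells transiently transfected with multiplexed reporter units expressing chimeric RARg-GAL4 and GAL4-UAS-driven reporters; 24 h compound exposure. Reporter mRNA quantified by RT-PCR with fluorescent labelling and capillary electrophoresis; gain-of-signal fitted relative to DMSO baseline.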

In assay [13] the target is human RAR-related Orphan Receptor beta (RORb), RORB (gene 6096) (UniProt Q92753). Briefly: ATG_RORb_TRANS: Attagene TRANS-FACTORIAL HepG2 Assay for human RAR-related Orphan Receptor beta (RORb) (AID 2283010; active means hit-call score of the fitted dose curve at least 0.9, where 1 is the maximum). The essentials: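 HepG2 cells were transiently transfected with multiplexed GAL4-UAS reporter units expressing chimeric nuclear receptor–GAL4 proteins, then dosed for 24 h. Reporter mRNA was quantified by RT-PCR with fluorescent labelling and capillary electrophoresis; gain of signal was fitted relative to DMSO.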
Sequence of human RAR-related Orphan Receptor beta (RORb), RORB (gene 6096) (Q92753 whole entry, looked up, the tested form may be a part): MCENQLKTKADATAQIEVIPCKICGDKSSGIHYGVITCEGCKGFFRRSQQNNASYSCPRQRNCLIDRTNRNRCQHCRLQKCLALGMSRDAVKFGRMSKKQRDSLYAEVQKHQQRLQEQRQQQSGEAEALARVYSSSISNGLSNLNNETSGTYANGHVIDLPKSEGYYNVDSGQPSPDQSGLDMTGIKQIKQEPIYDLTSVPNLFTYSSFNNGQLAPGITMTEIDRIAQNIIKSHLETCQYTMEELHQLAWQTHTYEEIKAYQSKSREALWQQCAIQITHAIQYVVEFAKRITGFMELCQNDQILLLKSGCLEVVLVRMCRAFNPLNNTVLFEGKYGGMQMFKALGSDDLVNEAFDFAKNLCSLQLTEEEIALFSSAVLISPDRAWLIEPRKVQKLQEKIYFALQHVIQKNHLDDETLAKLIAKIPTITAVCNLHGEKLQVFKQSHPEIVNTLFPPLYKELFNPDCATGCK

The nature of assay [14]: BSK_3C_TissueFactor: BioMAP Diversity Plus: 3C Assay for Tissue Factor Biomarker Activity (AID 2282997). Particulars: BioMAP 3C HUVEC, tissue factor biomarker readout; actives raise or lower the signal. The essentials: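 Primary human umbilical vein endothelial cells in the 3C system were exposed to test chemical for 24 h, then Tissue Factor measured by ELISA. Activity was fitted bidirectionally against DMSO as negative control and baseline.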

Assay [15] is described as follows: BSK_3C_uPAR: BioMAP Diversity Plus: 3C Assay for Urokinase-type plasminogen activator receptor (uPAR) Biomarker Activity (AID 2282998). Particulars: BioMAP 3C HUVEC, uPAR biomarker ELISA; actives raise or lower the signal. The essentials: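 Endothelial primary cells of human umbilical vein origin received test chemical; 24 h later uPAR was assayed by ELISA. Fitting was bidirectional, DMSO as negative control.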
In general terms: In an ELISA, binding on a coated surface is turned into a signal by an enzyme label.

Assay [16] in a line: BSK_3C_VCAM1: BioMAP Diversity Plus: 3C Assay for Vascular cell adhesion molecule 1 (VCAM1) Biomarker Activity (AID 2282999). The conditions noted are these: BioMAP 3C HUVEC, VCAM1 ELISA, cytokine-stimulated; actives raise or lower the signal. The essentials:
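Human umbilical vein endothelial cells (3C system), biomarker read by ELISA 24 h after dosing; bidirectional fit against DMSO baseline. Cytotoxicity tracked by SRB total-protein staining in parallel cultures at biomarker time.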

The nature of assay [17]: BSK_4H_Eotaxin3: BioMAP Diversity Plus: 4H Assay for Eotaxin 3 Biomarker Activity (AID 2283000).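 On outcome: CCL26 protein level quantified by ELISA in parallel with SRB cytotoxicity check.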 Particulars: primary human endothelial cells (HUVEC); actives raise or lower the signal. The essentials: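 HUVEC, 24 h post-dose, ELISA for Eotaxin-3/CCL26. Gain or loss of signal fitted bidirectionally vs DMSO baseline.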
Read-out in assay [18]: Intercellular Adhesion Molecule 1 (ICAM1), ICAM1 (gene 3383)
Kind of assay: BSK_3C_ICAM1: BioMAP Diversity Plus: 3C Assay for Intercellular Adhesion Molecule 1 (ICAM1) Biomarker Activity (AID 2283003). Particulars: primary human endothelial cells (HUVEC); actives raise or lower the signal. The essentials:
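Primary human umbilical vein endothelial cells in the BioMAP 3C system were exposed to chemicals for 24 h, then ICAM-1 was quantified by ELISA. Activity was fitted bidirectionally against the DMSO negative control baseline.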

A short description of assay [19]: BSK_3C_Proliferation: Cell Proliferation Assessment in the BioMAP Diversity Plus: 3C Assay (AID 2283006).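 On AC50: potency may reflect either rise or fall in cell number versus DMSO.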 The conditions noted are these: primary human endothelial cells (HUVEC). Summed up:
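Human umbilical vein endothelial cells were grown sub-confluent and exposed to chemical for 48 h, then fixed with 10% TCA and stained with 0.1% sulforhodamine B; absorbance at 560 nm gave relative cell number, fitted bidirectionally against DMSO baseline.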

Assay [20] addresses Retinoic acid receptor alpha (Homo sapiens) (UniProt P10276). Kind of assay: ATG_RARa_TRANS: Attagene TRANS-FACTORIAL HepG2 Assay for human Retinoic Acid Receptor alpha (RARa) (AID 2283005; active means hit-call score of the fitted dose curve at least 0.9, where 1 is the maximum). The essentials: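 HepG2 transiently transfected with multiplex GAL4-UAS reporter units including a human RARa–GAL4 chimera; 24 h compound exposure. Reporter mRNA quantified by RT-PCR, 6-FAM labeling and capillary electrophoresis; gain of signal versus DMSO.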

Sequence of human Peroxisome Proliferator-activated Receptor delta (PPARd), PPARD (gene 5467) (Q03181 whole entry, looked up, the tested form may be a part): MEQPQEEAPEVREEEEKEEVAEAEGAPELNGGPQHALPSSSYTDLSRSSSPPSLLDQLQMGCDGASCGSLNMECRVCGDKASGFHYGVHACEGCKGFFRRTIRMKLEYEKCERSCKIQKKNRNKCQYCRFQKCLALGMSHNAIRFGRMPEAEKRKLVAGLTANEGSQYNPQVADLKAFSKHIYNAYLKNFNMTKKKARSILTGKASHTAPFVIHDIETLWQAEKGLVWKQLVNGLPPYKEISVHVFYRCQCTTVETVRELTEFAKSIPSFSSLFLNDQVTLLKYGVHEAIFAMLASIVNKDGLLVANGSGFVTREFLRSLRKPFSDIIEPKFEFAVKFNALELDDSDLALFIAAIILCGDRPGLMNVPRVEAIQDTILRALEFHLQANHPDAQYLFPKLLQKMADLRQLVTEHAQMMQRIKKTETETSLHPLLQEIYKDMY
Sequence of human Peroxisome Proliferator-activated Receptor alpha (PPARa), PPARA (gene 5465) (Q07869 whole entry, looked up, the tested form may be a part): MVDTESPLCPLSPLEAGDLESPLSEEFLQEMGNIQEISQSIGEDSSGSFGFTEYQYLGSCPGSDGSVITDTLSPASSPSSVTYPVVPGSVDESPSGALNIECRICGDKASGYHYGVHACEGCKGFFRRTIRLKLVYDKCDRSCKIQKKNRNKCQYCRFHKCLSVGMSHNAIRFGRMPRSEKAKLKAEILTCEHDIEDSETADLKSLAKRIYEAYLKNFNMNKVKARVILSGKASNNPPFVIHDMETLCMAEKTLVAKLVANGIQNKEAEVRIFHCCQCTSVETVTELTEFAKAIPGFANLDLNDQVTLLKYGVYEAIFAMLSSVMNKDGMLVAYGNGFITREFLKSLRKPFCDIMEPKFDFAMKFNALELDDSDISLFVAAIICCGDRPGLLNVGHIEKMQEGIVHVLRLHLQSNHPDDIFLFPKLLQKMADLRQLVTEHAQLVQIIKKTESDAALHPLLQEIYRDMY
Sequence of Peroxisome proliferator-activated receptor gamma (Homo sapiens) (P37231 whole entry, looked up, the tested form may be a part): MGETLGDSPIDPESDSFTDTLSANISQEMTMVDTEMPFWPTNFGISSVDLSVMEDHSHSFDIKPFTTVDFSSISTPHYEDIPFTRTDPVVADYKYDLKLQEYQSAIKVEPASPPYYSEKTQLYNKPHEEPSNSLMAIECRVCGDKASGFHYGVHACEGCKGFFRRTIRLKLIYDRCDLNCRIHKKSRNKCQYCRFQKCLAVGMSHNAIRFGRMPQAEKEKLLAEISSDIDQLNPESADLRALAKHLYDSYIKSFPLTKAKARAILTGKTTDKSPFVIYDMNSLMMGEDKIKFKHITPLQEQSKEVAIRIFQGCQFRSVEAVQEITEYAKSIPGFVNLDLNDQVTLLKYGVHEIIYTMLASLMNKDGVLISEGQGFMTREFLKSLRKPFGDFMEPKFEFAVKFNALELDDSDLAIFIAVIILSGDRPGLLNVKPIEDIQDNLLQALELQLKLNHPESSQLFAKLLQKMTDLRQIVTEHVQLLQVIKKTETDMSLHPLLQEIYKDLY
Sequence of human Retinoic Acid Receptor beta (RARb), RARB (gene 5915) (P10826 whole entry, looked up, the tested form may be a part): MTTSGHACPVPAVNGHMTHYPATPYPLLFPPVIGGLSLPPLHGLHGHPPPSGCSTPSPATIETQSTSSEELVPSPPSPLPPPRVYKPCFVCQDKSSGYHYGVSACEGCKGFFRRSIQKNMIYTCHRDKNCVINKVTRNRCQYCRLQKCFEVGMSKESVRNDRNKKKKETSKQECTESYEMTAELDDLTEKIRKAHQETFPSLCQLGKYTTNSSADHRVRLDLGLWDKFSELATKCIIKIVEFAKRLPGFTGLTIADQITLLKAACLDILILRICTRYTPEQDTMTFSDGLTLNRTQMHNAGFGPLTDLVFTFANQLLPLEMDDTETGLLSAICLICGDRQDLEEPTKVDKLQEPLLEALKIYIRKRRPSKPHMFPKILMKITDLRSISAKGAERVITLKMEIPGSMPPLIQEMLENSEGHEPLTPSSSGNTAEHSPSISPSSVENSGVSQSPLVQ
Sequence of human Retinoic Acid Receptor gamma (RARg), RARG (gene 5916) (P13631 whole entry, looked up, the tested form may be a part): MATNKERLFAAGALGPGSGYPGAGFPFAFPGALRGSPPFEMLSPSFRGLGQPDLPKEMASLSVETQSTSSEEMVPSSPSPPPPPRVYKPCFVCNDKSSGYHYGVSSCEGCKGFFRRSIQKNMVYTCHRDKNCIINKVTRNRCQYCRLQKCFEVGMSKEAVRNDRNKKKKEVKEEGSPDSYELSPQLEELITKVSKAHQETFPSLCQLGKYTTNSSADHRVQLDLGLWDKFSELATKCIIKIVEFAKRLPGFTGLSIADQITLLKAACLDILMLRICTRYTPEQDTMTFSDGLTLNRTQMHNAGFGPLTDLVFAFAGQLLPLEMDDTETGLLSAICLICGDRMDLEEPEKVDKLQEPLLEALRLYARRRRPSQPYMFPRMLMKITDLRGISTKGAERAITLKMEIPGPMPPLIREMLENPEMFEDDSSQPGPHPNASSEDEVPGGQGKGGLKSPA
Sequence of Retinoic acid receptor alpha (Homo sapiens) (P10276 whole entry, looked up, the tested form may be a part): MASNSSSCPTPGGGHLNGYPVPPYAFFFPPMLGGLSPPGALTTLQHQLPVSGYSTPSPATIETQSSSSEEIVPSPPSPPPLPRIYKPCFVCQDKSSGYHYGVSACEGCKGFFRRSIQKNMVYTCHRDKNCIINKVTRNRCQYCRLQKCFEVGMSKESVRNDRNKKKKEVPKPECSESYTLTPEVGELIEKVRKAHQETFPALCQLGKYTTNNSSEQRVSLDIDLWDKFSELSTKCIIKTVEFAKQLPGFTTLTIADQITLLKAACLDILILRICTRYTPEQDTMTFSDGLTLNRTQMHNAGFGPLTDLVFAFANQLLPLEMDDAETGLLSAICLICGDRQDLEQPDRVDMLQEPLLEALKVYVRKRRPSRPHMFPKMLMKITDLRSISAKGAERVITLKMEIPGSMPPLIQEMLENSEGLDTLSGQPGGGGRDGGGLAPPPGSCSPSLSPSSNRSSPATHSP

Take `C=CC(=O)OCCC#N`: the molecule was called inactive in [1], in [2], in assay [7], in [8], in assay [9] and in assay [11]. Also, the outcome in assay [12] and in assay [13] was inactive. For the same molecule, the AC50 in assay [3] is 50.9 µM (active); in assay [4], 25.9 µM (active); in assay [5] it was 44.1 µM (active); in assay [6] it was 164 µM (active); in assay [10], 6.89 µM (active).
With `CCCCCC(C=O)=Cc1ccccc1`, the result in assay [1], in [2], in assay [3], in [5], in assay [8] and in assay [11] was inactive. Besides, in assay [12], the molecule was classed as inactive. The AC50 in assay [4] was 100 µM (active); in assay [6], 164 µM (active); in [14], 31.7 µM (active); in [15], 31.5 µM (active); in assay [16], 33.1 µM (active); in [17] it was 31 µM (active). Also, the half-maximal activity concentration (AC50) in assay [7] is 27.5 µM (active); in assay [18] it was 30.9 µM (active); in assay [19], 30.8 µM (active); in assay [10], 27.6 µM (active).
On to `c1ccc2cc(Nc3ccc(Nc4ccc5ccccc5c4)cc3)ccc2c1`, for which the molecule was called inactive in [1], in assay [2], in assay [3], in assay [4], in assay [5] and in assay [6]. The result in assay [15], in assay [16], in assay [17], in assay [7], in assay [8] and in assay [18] was inactive. The outcome in [19], in assay [10], in assay [11] and in assay [13] was inactive. Also, the AC50 in assay [14] is 13.9 µM (active).
With `CSCCC=O`, the call in [1], in assay [2], in [3], in assay [4], in assay [5] and in [6] was inactive. In addition, the outcome in [14], in assay [15], in [16], in [17], in assay [18] and in [19] was inactive. The half-maximal activity concentration (AC50) was 56.3 µM (active) in [10] and 10.6 µM (active) in [11].
`COc1ccc(OC)c(N=Nc2c(O)ccc3ccccc23)c1`: the call in assay [1], in [2], in assay [3], in assay [5], in [6] and in [14] was inactive. For the same molecule, the result in [7], in [8], in [18], in assay [9] and in assay [10] was inactive. Further, the half-maximal activity concentration (AC50) in assay [4] was 0.493 µM (active); in assay [15] it was 12.2 µM (active); in [16] it was 20 µM (active); in [17] it was 9.47 µM (active); in assay [19], 12.6 µM (active); in assay [11], 4.23 µM (active).
In the case of `C=C(C)C(=O)OCCOCCOCCOC(=O)C(=C)C`, the molecule was classed as inactive in assay [1], in assay [2], in assay [3], in assay [4], in assay [5] and in assay [6]. The outcome in assay [14], in assay [15], in assay [16], in [17], in assay [7] and in [18] was inactive. In addition, the outcome in assay [19], in assay [10] and in [11] was inactive.
As for `C/C=C(\C)C(=O)OCCc1ccccc1`, the outcome in [1], in assay [2], in [3], in [4], in [5] and in assay [6] was inactive. Moreover, the molecule was called inactive in assay [7], in assay [8], in assay [20] and in assay [10]. Further, in [11], the AC50 is 25.1 µM (active).
With `O=CN1CCOCC1`, the result in [1], in assay [2], in assay [3], in [4], in assay [5] and in [6] was inactive. In addition, the result in assay [14], in assay [15], in [16], in assay [17], in [7] and in assay [8] was inactive. The outcome in assay [18], in [19], in assay [10] and in [11] was inactive.
